# TDP1 cell CPT = qHTS for Inhibitors of human tyrosyl-DNA phosphodiesterase 1 (TDP1): qHTS in cells in presence of CPT; chicken DT40 Tdp1-/-;hTDP1 cells + 20 nM CPT, ATP luminescence, 48 h; Potency, µM (doses to about 46.2 µM), usual class: inhibitors; 420,000 tested, 12% active; further: nearly all actives have a fitted effect of over 55% in size
#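 Cell growth measured by CellTiter-Glo luminescence after a minimum 48 h, 37 C compound exposure with 20 nM CPT in Tdp1-knockout DT40 cells stably expressing hTDP1, seeded 400/well; qHTS titration format.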
# VP16 counter = VP16 counterscreen qHTS for inhibitors of ROR gamma transcriptional activity; Drosophila S2 Gal4-VP16 UAS-luciferase, luminescence, 20 h; Potency, µM (doses to about 53.6 µM), most hits filed as inhibitors; 310,000 tested, 3.5% active;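 further: Gal4-VP16 expression switched on by copper sulfate through the metallothionein promoter; nearly all actives have a fitted effect of over 50% in size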
# RORg inh = qHTS for inhibitors of ROR gamma transcriptional activity. Nuclear receptor ROR-gamma (Mus musculus), P51450. Drosophila S2 Gal4-RORgamma UAS-luciferase reporter, 20 h. Potency, µM (doses to about 53.6 µM), usual class: inhibitors. 310,000 tested, 5.4% active; further: nearly all actives have a fitted effect of over 60% in size
# Target sequence (P51450 whole entry, looked up, the tested form may be a part): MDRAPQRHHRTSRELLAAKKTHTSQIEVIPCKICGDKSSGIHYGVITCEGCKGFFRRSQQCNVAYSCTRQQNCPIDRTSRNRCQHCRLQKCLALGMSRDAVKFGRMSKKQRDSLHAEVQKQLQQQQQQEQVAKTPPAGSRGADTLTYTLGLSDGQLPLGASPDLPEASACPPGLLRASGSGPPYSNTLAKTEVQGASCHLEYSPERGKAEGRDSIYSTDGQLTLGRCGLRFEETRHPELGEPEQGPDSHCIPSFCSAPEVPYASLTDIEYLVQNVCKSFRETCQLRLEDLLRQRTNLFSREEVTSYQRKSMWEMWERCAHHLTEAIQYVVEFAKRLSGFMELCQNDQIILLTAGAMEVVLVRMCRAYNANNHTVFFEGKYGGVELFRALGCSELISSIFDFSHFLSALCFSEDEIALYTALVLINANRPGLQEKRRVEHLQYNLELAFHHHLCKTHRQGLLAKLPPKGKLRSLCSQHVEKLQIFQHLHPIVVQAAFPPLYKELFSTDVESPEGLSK
#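 A Gal4/UAS one-hybrid system in insect cells: metallothionein-promoter Gal4–ROR gamma fusion plus Photinus luciferase reporter. Copper sulfate 700 uM final, 20 hr ambient incubation, luminescent detection after 10 min with reagent.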
# TDP1 inh = qHTS Assay for Inhibitors of Tyrosyl-DNA Phosphodiesterase (TDP1); Tyrosyl-DNA phosphodiesterase 1 (Homo sapiens), Q9NUW8; 350,000 tested, 0.28% active; recombinant TDP1, AlphaScreen DNA substrate cleavage; Potency, µM (doses to about 130 µM), actives largely listed as inhibitors; AID 485290, 2010; further: nearly all actives have a fitted effect of over 40% in size
#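 Recombinant E. coli-expressed Tdp1 (1 nM) preincubated with compound 15 min at RT, then 5'-biotin/3'-phosphotyrosine-FITC DNA substrate (15 nM) added for 5 min. AlphaScreen beads (10 ug/ml) added, 10 min RT; tyrosine-FITC cleavage read as signal loss.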
# TDP1 cell noCPT = qHTS for Inhibitors of human tyrosyl-DNA phosphodiesterase 1 (TDP1): qHTS in cells in absence of CPT | DT40 Tdp1-/- hTDP1 cells, no CPT, ATP luminescence, 48 h | AID 686978, 2013 | Potency, µM (series often up to 46.2 µM), usual class: inhibitors | 420,000 tested, 15% active; further: nearly all actives have a fitted effect of over 55% in size
#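 Growth of hTDP1-complemented DT40 Tdp1-knockout cells is measured by ATP luminescence after at least 48 hr compound exposure at 37 °C, with DMSO substituting for the 20 nM CPT used in the parallel screen.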
# Numbers stand for hits; i = inactive; ? = inconclusive; nt = not tested or not shown; [ ] = another dose, or the depositor's remark. Most compounds without a hit are left out; they make up all but 19% or so of the library. The call rests on the fitted dose curve; in most records, active means well fitted curve in the direction sought with a large enough effect; inconclusive means small, poorly fitted or top-dose-only effect, or another doubt; inactive means no such curve, though single readings can be large; an effect the other way counts as inactive or inconclusive.
SMILES,TDP1 cell CPT,VP16 counter,RORg inh,TDP1 inh,TDP1 cell noCPT
Cc1ccsc1CNC(=O)C1(C)CCCN1CC(C)C (configuration not stated),15µM,nt,nt,nt,?
CSc1nc2sc3c(c2c2nnnn12)CCC3,nt,i,i,i,nt
CC(C)(C)c1nnc(NC(=O)CCS(=O)(=O)Cc2ccccc2)s1,9.2µM,i,i,i,12µM
CCc1nc2ccc(C(=O)NC3CCN(Cc4ccccc4)CC3)cn2c1N(CC)Cc1cccc(Br)c1,14.6µM,nt,nt,nt,11.6µM
CCOc1ccccc1Nc1nc2ccc(C)cc2n2cnnc12,?,i,i,nt,i
Cc1cc(C)c(S(=O)(=O)N2CCN(C(=O)CCOc3ccccc3C)CC2)c(C)c1,i,nt,nt,i,i
CCOc1ccc(/C=N/NC(=O)c2[nH]c3ccc(C)cc3c2C)cc1,i,?,?,nt,i
COc1cccc(NC(=O)c2oc3ccc(S(=O)(=O)N4CCCCCC4)cc3c2C)c1,18.4µM,nt,nt,i,18.4µM
Cc1ccc(-c2c(CN3CCN(c4cccc(C(F)(F)F)c4)CC3)csc2C)cc1,?,nt,nt,i,?
CCOC(=O)c1sc2ncn(CC(=O)Nc3cc(C)on3)c(=O)c2c1C,i,nt,nt,i,i
CCCn1c(NC(=O)C2CCN(C(=O)c3ccc(F)cc3)CC2)nc2ccccc21,18µM,8.9µM,7.1µM,i,?
CC(C)C1COC(c2cccn2Cc2ccccc2Cl)=N1 (configuration not stated),?,i,?,i,?
O=C(NCCc1ccccc1)Nc1cccc(Cl)c1,16µM,i,i,i,?
CCOC(=O)Cc1csc(NC(=O)COc2ccccc2)n1,i,i,?,i,i
O=c1c([N+](=O)[O-])c(O)c2ccccc2n1Cc1ccccc1,i,i,i,nt,i
COc1cccc(CNc2cc(C)ccn2)c1O,i,i,i,nt,?
C[C@@H]1CN([C@@H](C)CO)S(=O)(=O)c2ccc(-c3ccc(C#N)cc3)cc2O[C@@H]1CN(C)Cc1ccccn1,?,nt,nt,nt,13µM
O=C(NCC1CCCO1)c1cccnc1NCc1ccc(F)cc1 (configuration not stated),i,i,i,i,i
[O-]/[N+](=C\c1ccncc1)c1ccc(Br)cc1,8.2µM,i,i,i,?
CN1CCN(C(=O)c2ccc3c(c2)N(C)C(=O)/C(=C/c2cccc(Cl)c2)S3)CC1,?,i,?,i,?
COc1ccc(OCC(=O)NNC(=O)c2ccc3c(=O)n4c(nc3c2)CCC4)cc1,i,i,i,i,i
CC(C)(C)Nc1ncnc2sc(-c3ccccc3)cc12,25.9µM,i,i,nt,23.1µM
Cc1ccc(Cc2c(C3CCCCC3)nc3ccc(C)cn23)cc1,18.4µM,nt,nt,nt,18.4µM
CCOC(=O)C1CCN(C(=O)c2cccc(C(=O)N3CCC(C(=O)OCC)CC3)c2)CC1,?,i,i,i,i
C#CCn1c(S(=O)(=O)Cc2ccc(F)cc2)nc(-c2ccccc2)c1-c1ccccc1,14.6µM,i,i,i,10.3µM
SMILES,TDP1 cell CPT,VP16 counter,RORg inh,TDP1 inh,TDP1 cell noCPT
C#CCOCCOCCOCCNc1nc(N2CCN(C(=O)CCCCCCCCCCNC(=O)Cn3cc(CCCCCN)nn3)CC2)nc(N2CCN(C(=O)CCCCCCCCCCNC(=O)[C@H]([C@@H](C)CC)n3cc(CCCCN=C(N)N)nn3)CC2)n1,21µM,nt,nt,i,?
COc1ccc(NC(=S)Nc2cc(-c3ccccc3)[nH]n2)cc1Cl,22µM,2µM,2.8µM,i,?
Nc1c(C(=O)NCc2ccc(F)cc2)c2nc3ccccc3nc2n1CCCN1CCOCC1,?,?,i,i,18µM
CC1CCC(NC(=O)CCc2cn(Cc3ccccc3Cl)c3ccccc23)CC1 (configuration not stated),?,nt,nt,i,?
CCO[C@@H]1OC(C(=O)NCc2nc3ccccc3[nH]2)=C[C@H](c2cn(C(C)=O)c3ccccc23)[C@H]1CCCO,?,i,i,i,16.4µM
Cc1cc(C(=O)NN=C2CCCC2)c2ccccc2n1,i,nt,nt,i,i
Cc1nnc(NC(=O)CSc2nc3c(c(=O)n2CCc2ccccc2)SC(C)C3)s1 (configuration not stated),i,i,i,i,i
COc1ccc(S(=O)(=O)N2CCc3ccccc32)cc1C(=O)N1CCN(C=O)CC1,i,nt,nt,i,i
O=C1NC(=Nc2ccc(F)cc2)SC1Cc1ccc(F)cc1 (configuration not stated),?,i,i,i,?
Cc1c(C(=O)NCc2ccccc2CN2CCCC2)oc2ccc(F)cc12,20.6µM,nt,nt,i,?
COc1ccc(CN2C(=O)CCC2(C)c2nnnn2-c2c(C)cccc2C)cc1OC (configuration not stated),16.4µM,nt,nt,nt,18.4µM
S=C(Nc1ccc2c(c1)OCO2)N1CCN(Cc2ccco2)CC1,?,11µM,11µM,i,i
Cc1cccc(OCC(=O)Nc2ccccc2OCc2cc(=O)n3ccccc3n2)c1,i,nt,nt,i,i
COc1cc(CNCCc2ccccc2)ccc1OCC(=O)NC(C)(C)C,i,i,i,i,i
CCc1ccc(NC(=S)NCc2ccccc2)cc1,i,?,2.2µM,i,i
COc1cccc(-c2cnc3c(NC=O)cc(-c4cc(C)c(O)c(C)c4)cn23)c1,3.7µM,nt,nt,nt,4.6µM
Nc1nc(SCC(=O)Nc2ccccc2)nc2nc3c(cc12)CCCC3,i,i,?,i,13µM
CCOC(=O)c1cnc(SCC(=O)Nc2nnc(CC)s2)nc1N,i,i,i,i,i
O=C(NCc1nc(-c2ccccc2)no1)c1ccc2c(c1)OCO2,i,i,i,i,i
C=CCN(c1ccc(C(=O)Nc2ccc(NC(C)=O)cc2)cc1)S(C)(=O)=O,?,i,i,i,23.1µM
C=CCn1c(-c2ccc(Cl)cc2)cnc1SC(C)C(N)=O (configuration not stated),i,?,7.94µM,i,i

# Bioassay records: PubChem BioAssay, National Center for Advancing Translational Sciences (NCATS)
